Shown are actives, neighbours in structure and some others; about 8% of the full set was active somewhere.
SARS PLpro yeast: blocks SARS-CoV papain-like protease in a yeast assay; S. cerevisiae expressing SARS-CoV PLpro, growth rescue; Potency, µM (highest dose often 32.9 µM), for the others: at the highest dose activity, positive = growth rescue, hits mostly activators; 330,000 tested, 0.19% active; calls by dose curve; also: potency is read from the fitted curve at half-maximal effect; 0% is about no effect; nearly all actives have a fitted effect of over 55% in size
FMDV antiviral: antivirals against foot and mouth disease virus; FMDV antiviral cell-based qHTS; 410,000 tested, 1.2% active; AID 1159524; Potency, µM (doses to about 57.9 µM), for inactives: at the highest dose activity change, negative = inhibition, most hits filed as inhibitors; calls by dose curve; tested in HEK293T cells; also: read-out not given here; potency is read from the fitted curve at half-maximal effect; % is scaled to controls: 0 for no effect and ±100 for the full control effect; nearly all actives have a fitted effect of over 45% in size
HCMV antiviral: blocks human cytomegalovirus replication; 410,000 tested, 4.5% active; HFF cells, HCMV-luciferase reporter, 72 h; active compounds read low; activity change, negative = inhibition, % at 57.5 µM; in the data active = activity change below about -60%; inconclusive = no clear call, values can overlap the other calls; inactive = above about -39%; also: % is scaled to controls: 0 for no effect and ±100 for the full control effect
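Compounds were evaluated in HFFs infected with an HCMV luciferase reporter virus (MOI 1 PFU/cell). Luciferase in lysates collected 72 h post infection served as the replication measure.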
LASV entry inh: Lassa virus entry inhibition | AID 540256 | Lassa virus pseudotype entry inhibition, cell reporter | Potency, µM (titrated, usually from 37.9 µM), inactives show top-dose activity change, negative = inhibition, usual class: inhibitors | 300,000 tested, 1.2% active; calls by dose curve; tested in HEK293 cells; also: potency is read from the fitted curve at half-maximal effect; % is scaled to controls: 0 for no effect and ±100 for the full control effect; nearly all actives have a fitted effect of over 50% in size
HCV inhibitor: blocks hepatitis C virus; Huh7.5.1 HCVcc-Cre infection, luciferase reporter, 44 h; Potency, µM (titrated, usually from 41.8 µM), for inactives: top-dose activity change, negative = inhibition, actives largely listed as inhibitors; 340,000 tested, 3.4% active; AID 651820; active = well fitted inhibition curve with a large enough effect; inconclusive = small, poorly fitted or top-dose-only effect, or another doubt; inactive = no such curve, though single readings can be large or run the other way; also: potency is read from the fitted curve at half-maximal effect; % is scaled to controls: 0 for no effect and ±100 for the full control effect
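1,000 cells/well; 4 h culture; + compound; + HCVcc-Cre (~0.5 moi); 44 h; luciferase substrate, RT 15 min; read 15 sec.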
Marburg entry inh: Marburg virus entry inhibition | Marburg virus pseudotyped entry inhibition, cell reporter | Potency, µM (doses to about 37.8 µM), for the others: at the top dose activity change, negative = inhibition, actives largely listed as inhibitors | 300,000 tested, 1.8% active; calls by dose curve; tested in HEK293 cells; also: potency is read from the fitted curve at half-maximal effect; % is scaled to controls: 0 for no effect and ±100 for the full control effect
Active calls of the source: *; ? = inconclusive; . = no result given; + = active, no number; [ ] = remark or other dose.

SMILES	SARS PLpro yeast	FMDV antiviral	HCMV antiviral	LASV entry inh	HCV inhibitor	Marburg entry inh
Cc1cc(C)cc(NC(=O)Nc2cc(S(=O)(=O)N(C)C)ccc2C)c1	-1%	-23%	-4	13µM*	?	?
C=CCN1c2ccccc2[C@]23CCC(=O)N(CCOC)C2=NC(C(=O)OC)=C(C(=O)OC)[C@H]13	.	.	.	?	.	13%[14.2 µM]
COc1cc(OC)cc(-c2nnc(SCC(=O)N(Cc3ccccc3)C(C)(C)C)o2)c1	-1%	-6%	-71*	-13%	-29%	?
Cc1ccc(N(CCC#N)C(=O)CCl)cc1C	-3%	28µM*	-100*	7.9µM*	10µM*	7.1µM*
Cc1ccc(S(=O)(=O)N(C)C)cc1NC(=O)COC(=O)/C(=C/c1ccc(F)cc1)c1cccs1	-2%	?	3	?	11µM*	?
COc1ccc(N=C(NN)c2ccc3ccccc3n2)cc1	-16%	39%	-89*	?	6%	?
COc1ccc(NC(=O)CCN2CCN(c3ccc(F)cc3)CC2)cc1	1%	1%	-76*	.	-4%	.
COc1ccccc1CNc1nc(-c2ccccc2CN(C)C)nc2ccccc12	.	-12%	.	.	.	.
O=C(N/N=C/c1cn(-c2cccs2)nc1-c1ccccc1)c1ccccc1O	-71%	20µM*	-14	13µM*	?	16µM*
Cn1c(=O)n(C)c2cc(NS(=O)(=O)c3ccc(F)cc3)c(NCc3ccccc3)cc21	.	48%	-18	-3%[46.1 µM]	.	16%[46.1 µM]
C[C@@H]1CC[C@H]2C(=O)N(Cc3cccc([N+](=O)[O-])c3)C[C@@H](O)CN2[C@@H]1c1cccc(Br)c1	.	.	.	-5%[14.3 µM]	.	?
c1ccc(CN2C3=NCCCN3c3ccccc32)cc1	0%	-28%	-15	-2%	?	?
COC(=O)c1ccc(N2CCCCC2)c(NS(=O)(=O)c2ccc(C)cc2)c1	-16%	.	9	-3%	13µM*	?
CCCn1c(NC(=O)c2ccccc2)nc2ccccc21	-22%	23%	-15	-4%	?	-1%
COc1cc(NC(=O)c2ccnc(N)c2)cc(C(=O)Nc2cccc(C(F)(F)F)c2)c1	1%	-7%	21	.	-26%	.
COc1ccccc1NC(=O)COn1nnc2ccc(S(=O)(=O)N3CCOCC3)cc21	1%	-14%	-63*	4%	?	8%[46.1 µM]
Cc1ccc(S(=O)(=O)N(C)C)cc1NC(=O)CN1CCN(Cc2ccccc2)CC1	3%	-22%	-18	-11%	26%	?
Nc1nc(-c2ccccc2)c(C(=O)Nc2ccccc2)s1	-1%	-6%	-61*	.	-6%	.
Oc1ccc(N=Nc2ccc3c(c2)OCCO3)c(O)c1	-1%	?	-13	.	8%	.
COc1ccc(-n2c(/C=C/c3c(C)[nH]c4ccccc34)nc3ccccc3c2=O)cc1	.	-18%	4	14%[46.1 µM]	.	.
Cc1ccccc1NC(=O)COC(=O)/C=C/c1cn(-c2ccccc2)nc1-c1cccnc1	14%	-18%	-29	-12%	-18%	-1%
O=C(CC1N=C2c3ccccc3N=C(SCC(=O)Nc3ccccc3F)N2C1=O)NCc1ccc2c(c1)OCO2 (stereo unspecified)	.	6%	24	-17%[46.1 µM]	.	-3%[46.1 µM]
CC(=O)Nc1ccc(NC(=O)C(C)OC(=O)/C=C/c2cn(-c3ccccc3)nc2-c2cccnc2)cc1 (stereo unspecified)	21%	?	-94*	?	?	?
Brc1ccc(CSc2ccc3nnc(-c4cccnc4)n3n2)cc1	-9%	32µM*	29	?	?	?
CN(C)CCN1C(=O)c2cccc3cc([N+](=O)[O-])cc(c23)C1=O	.	-22%	-98*	0.45µM*	?	0.32µM*
SMILES	SARS PLpro yeast	FMDV antiviral	HCMV antiviral	LASV entry inh	HCV inhibitor	Marburg entry inh
O=C(Nc1cccc(C(F)(F)F)c1)c1ccc2snnc2c1	.	-9%	-20	0%[46.1 µM]	.	17%[46.1 µM]
CC(C)COP(=O)(OCC(C)C)C(O)c1ccc(F)cc1 (stereo unspecified)	-11%	49%	-100*	3%	15%	-5%
COC(=O)C1=C(C)N(Cc2ccccc2)C(=S)NC1c1cccc(C(F)(F)F)c1 (stereo unspecified)	.	.	.	.	.	-35%[14.2 µM]
CCOc1ccc(NC(=O)c2cc(=O)c3cc(CC)ccc3o2)cc1	.	7%	-14	10%[46.1 µM]	.	?
O=C(C1CCC(Cn2c(=O)c3sccc3n(Cc3ccccc3)c2=O)CC1)N1CCCCC1 (stereo unspecified)	.	-27%	0	18%[46.1 µM]	.	.
COc1ccc(/C=N/NS(=O)(=O)c2ccc(F)cc2)cc1COc1cc(F)ccc1[N+](=O)[O-]	0%	-15%	-66*	-17%[46.1 µM]	?	-23%[46.1 µM]
Cc1ccc(NS(=O)(=O)c2ccc(Br)s2)nc1	4%	36%	?	-8%	3.5µM*	-1%[46.1 µM]
CCc1cccc(NCc2ccccc2-c2nnc(-c3ccccc3Cl)o2)c1	.	53%	31	?	.	19%[46.1 µM]
CCN(CC)CCN1CNC(=S)N(c2ccccc2OC)C1	1%	0%	-65*	11%	20%	1%[46.1 µM]
Cc1ccc(S(=O)(=O)C2CS(=O)(=O)CC2O)cc1 (stereo unspecified)	29%	.	-26	7%	13%	19%
CCCCN(Cc1ccccc1)S(=O)(=O)c1ccc2c(c1)CCN2C(=O)C1CCC1	.	18%	20	0%[46.1 µM]	.	5%[46.1 µM]
CCOC(=O)C1=C(C)NC(=S)NC1c1ccco1 (stereo unspecified)	-1%	-21%	53	-2%[46.1 µM]	-8%	16%[46.1 µM]
CCOc1ccccc1N1CCN(c2ncnc3scc(-c4ccc(OC)cc4)c23)CC1	5%	?	-60*	-5%[46.1 µM]	?	?
C[C@@H]1CCCCO[C@H](CN(C)C(=O)Nc2ccc3c(c2)OCO3)[C@@H](C)CN([C@H](C)CO)C(=O)c2cc(NS(=O)(=O)c3ccc(F)cc3)ccc2O1	.	0%	-35	.	.	.
COc1cc(/C=C(/C(=O)c2cccs2)c2nc3ccccc3[nH]2)ccc1O	-2%	25µM*	-99*	?	?	4.1µM*
COc1ccc(CNC(=O)c2ccc3c(c2)nc2n3CCCCC2)cc1	.	34%	61	?	.	.
CN1OC[C@@H]2CN[C@H](c3ccc(-c4cc5ccccc5o4)cc3)C[C@@H]21	.	0.35µM*	.	.	.	.
O=C(c1n[nH]c2c1CCCC2)N1CCOc2ccc(C(O)C(c3ccccc3)c3ccccc3)cc2C1 (stereo unspecified)	.	-24%	.	.	.	.
O=C(COc1ccc(F)cc1)Nc1ccc2nc(SCC(=O)N3CCCC3)sc2c1	.	?	-21	22%[46.1 µM]	.	2%[46.1 µM]
CCC1C/C(=C\c2cc(OC)c(OC)cc2OC)C(=O)/C(=C/c2cc(OC)c(OC)cc2OC)C1 (stereo unspecified)	0%	?	.	.	7.1µM*	.
CC1CCN(CCOc2ccc(C(=O)c3ccccc3)cc2)CC1	-3%	-21%	57	-27%	-23%	?
Cc1cccc(CSc2nc(N)c(C#N)c(-c3cccs3)c2C#N)c1	19%	?	-35	-21%	11µM*	?
Cc1cc(C)n(CCC(=O)N/N=C/c2ccc(O)cc2O)n1	7%	0%	-4	?	?	13µM*
COc1cccc(-c2nc(N3CCCC3)c3ccccc3n2)c1O	0%	-11%	22	6%	5µM*	-10%[46.1 µM]
